# Reference: ChEMBL document CHEMBL3988442, “University of Dundee, Small-Polar-MMV Screening Library” (2021)
# Hit rate of the full screen: of about 66,000 compounds, about 960 (1.5%) showed an effect of 50% or more. The entries come from a sample that favours strong results as a whole.
# Tested on: Trypanosoma brucei
# Assay: Trypanosoma brucei 72 hour study
# Format: functional, organism-based
# Parameters: scale not given: in the data most compounds retested in dose-response had high values
compound,measurement,setting,value
CN(c1ncc(C(=O)NCc2ccccc2)c(N)n1)C1CCCCC1,Percent Effect,"30.3 µM, […]",91.96%
CCC(CN1CCCC1)n1cncc1-c1cnn(-c2ccccc2)c1.Cl (centres undefined),Percent Effect,"30.3 µM, […]",-6.567%
CC(C)(C)CN1CC(O)CN(C(=O)c2cccc(C(F)(F)F)c2)CC1=O (centres undefined),Percent Effect,"30.3 µM, […]",-4.351%
Cn1nc(C(=O)N2CCOCC2)c2c1CN(CC1CC1)C2.O=C(O)C(F)(F)F.O=C(O)C(F)(F)F,Percent Effect,"30.3 µM, […]",-90.45%
CCOC(=O)C1(CCOC)CCN(Cc2nccn2CC)CC1,Percent Effect,"30.3 µM, […]",-0.1521%
CNCc1ccc([C@@H]2CN(C(C)=O)C[C@H]2C(N)=O)cc1.Cl,Percent Effect,"30.3 µM, […]",-4.211%
CCC(C)NC(=O)c1nnn(-c2cccc3c2CCN(C)C3)c1C (centres undefined),Percent Effect,"30 µM, 30.03 µM",31.65%
CN(Cc1cccnc1)C1CC2(CCN(Cc3ccccn3)CC2)C1.O=C(O)C(F)(F)F.O=C(O)C(F)(F)F.O=C(O)C(F)(F)F,Percent Effect,"30.3 µM, […]",-569.4%
N#Cc1cn(C2CC2)c(=O)n(Cc2ncc(-c3cccs3)o2)c1=O,Percent Effect,"30.3 µM, […]",55.83%
O=C(COC1CCCC1)N1C[C@@H]2COC[C@]2(COc2cccnc2)C1.O=C(O)C(F)(F)F,Percent Effect,"30.3 µM, […]",-69.72%
O=C(O)C(F)(F)F.O=C(c1ccnnc1)N1C[C@H](Oc2ccccn2)[C@H]2OCCC[C@H]21,Percent Effect,"30.3 µM, […]",-55.97%
Cc1nc(N(C)C)nc(C)c1NC(=O)c1ccccc1F,Percent Effect,"30 µM, 30.03 µM",-23.68%
Cc1occc1C(=O)N1CCO[C@H]2[C@@H](Oc3ccccn3)CC[C@@H]21.O=C(O)C(F)(F)F,Percent Effect,"30 µM, 30.03 µM",26.48%
COCc1nc(N(C)C)ncc1C(=O)NC(C)c1ccccc1 (centres undefined),Percent Effect,"30.3 µM, […]",-21.32%
CN(C)c1ncc(-c2ccc(F)cc2)c(C2CNCCO2)n1.Cl (centres undefined),Percent Effect,"30.3 µM, […]",29.73%
CN(C)c1ncc(C2Nc3ccccc3C3=NCCCN32)cn1.Cl (centres undefined),Percent Effect,"30.3 µM, […]",-6.507%
C1CCCN(C2CCCN(Cc3noc(C4CC4)n3)C2)CC1 (centres undefined),Percent Effect,"30.3 µM, […]",49.07%
COCC(=O)N1CCCCC1c1nc(N(C)C)ncc1-c1cc(C)no1 (centres undefined),Percent Effect,"30.3 µM, […]",-6.324%
CCc1nnsc1C(=O)N1CCCC(n2ccnc2C(C)C)C1 (centres undefined),Percent Effect,"30.3 µM, […]",-10.58%
CC(C)N(C)Cc1cnc2n1CCN(Cc1cccc(F)c1)C2.O=C(O)C(F)(F)F.O=C(O)C(F)(F)F,Percent Effect,"30.3 µM, […]",-6.591%
Cc1nc(CN2CCCC3(CCN(c4cnn(C)c4)C3=O)C2)cs1.O=C(O)C(F)(F)F (centres undefined),Percent Effect,"30.3 µM, […]",-9.884%
COCCN1CCC2(CC1)CC(NC(=O)CC1CC1)c1ccccc1O2.O=C(O)C(F)(F)F (centres undefined),Percent Effect,"30.3 µM, […]",-15.57%
COc1ccc(C(=O)C2CCCN(c3cc(OC)ncn3)C2)c(C)c1 (centres undefined),Percent Effect,"30.3 µM, […]",25.96%
O=C(Cc1cccnc1)NC1COc2ccccc2C1=O (centres undefined),Percent Effect,"30.3 µM, […]",-65.37%
COc1cc(C2Nc3cc(Cl)ccc3C3=NCCN32)cc(OC)c1OC (centres undefined),Percent Effect,"30.3 µM, […]",19.53%
Cc1noc(C)c1CN1C[C@@H]2COC[C@H](C(=O)N3CCOCC3)[C@@H]2C1.O=C(O)C(F)(F)F,Percent Effect,"30.3 µM, […]",-95.08%
CSc1nccc(N2C[C@@H](CN3CCCCC3)[C@@H](CO)C2)n1,Percent Effect,"30.3 µM, […]",-9.185%
O=C(O)C(F)(F)F.c1cnc(N2CCC3(CC2)CN(CC2CC2)c2ccccc23)nc1,Percent Effect,"30.3 µM, […]",99.63%
O=C(Nc1cccc(CN2CCOC2=O)c1)N1CCCC1,Percent Effect,"30 µM, 30.03 µM",-2.123%
CCn1cc(Cl)c(C(=O)NCCOC)n1,Percent Effect,"30.3 µM, […]",-26.01%
CCOC(=O)[C@]12CCCN(Cc3ccco3)C[C@H]1CN(S(C)(=O)=O)C2.O=C(O)C(F)(F)F,Percent Effect,"30.3 µM, […]",4.884%
Cn1cc(CN2C[C@@H]3COC[C@H](C(=O)Nc4cccnc4)[C@@H]3C2)cn1.O=C(O)C(F)(F)F.O=C(O)C(F)(F)F,Percent Effect,"30 µM, 30.03 µM",-8.066%
Cc1ccc(C(=O)N2C[C@@H]3CN(c4ncccn4)C[C@@H]3C2)cc1,Percent Effect,"30.3 µM, […]",-8.111%
O=C(O)C(F)(F)F.O=C1C[C@H]2[C@@H](CCN2C(=O)Cc2cccs2)N1Cc1ccncc1,Percent Effect,"30.3 µM, […]",-0.2658%
CC1N(c2cnn(C)c2)C(=O)COC12CCN(c1ncccn1)CC2.O=C(O)C(F)(F)F (centres undefined),Percent Effect,"30.3 µM, […]",-2.456%
NC[C@H]1CC[C@H](C(NC(=O)CC2CCCC2)c2ccccn2)CC1 (some centres undefined),Percent Effect,"30.3 µM, […]",-41.17%
CCc1ccc(NC(=O)N2C[C@H]3C[C@H](C(=O)NC4CCC4)[C@@H](C2)O3)cc1,Percent Effect,"30.3 µM, […]",-16.27%
Cc1cnn(CCNCc2nc(Cc3ccccc3)no2)c1,Percent Effect,"30 µM, 30.03 µM",-8.184%
CN1CC[C@]2(CN(CC3CCOCC3)C[C@H]2c2ccccc2)C1=O.O=C(O)C(F)(F)F,Percent Effect,"30.3 µM, […]",-1.885%
O=C(Cc1ccccn1)N1CCC2(CC1)CC(Oc1ccccn1)CO2.O=C(O)C(F)(F)F.O=C(O)C(F)(F)F (centres undefined),Percent Effect,"30 µM, 30.03 µM",23.31%
Cc1nc[nH]c1CN1CCC2(CC1)CC(Nc1ncccn1)CO2.O=C(O)C(F)(F)F (centres undefined),Percent Effect,"30 µM, 30.03 µM",-22.29%
Cc1nc(Nc2cnccn2)cc(C2CCCN2)n1.Cl (centres undefined),Percent Effect,"30.3 µM, […]",-13.8%
Cc1ccc(CN2CC[C@H]3C[C@H](C(=O)N(C)C)O[C@H]3C2)cc1.O=C(O)C(F)(F)F,Percent Effect,"30 µM, 30.03 µM",45.02%
CSCC[C@@H](CO)Nc1ccc(-c2nc(-c3ccccc3C)no2)cn1,Percent Effect,"30.3 µM, […]",99.8%
CCN(CC)S(=O)(=O)c1ccc(CNC(=O)N2CCC(C#N)CC2)cc1,Percent Effect,"30 µM, 30.03 µM",70.46%
Cc1nn(C)c2ncnc(N3CCC(O)(CN4CCCC4)CC3)c12,Percent Effect,"30 µM, 30.03 µM",57.4%
Cc1cc2c(=O)n(CC(=O)N3CCn4cccc4C3C(C)C)cnc2s1 (centres undefined),Percent Effect,"30.3 µM, […]",-7.761%
CN(C)C[C@@H]1CCC[C@@H]2CN(c3nccc(C(F)(F)F)n3)C[C@@H]21.O=C(O)C(F)(F)F,Percent Effect,"30.3 µM, […]",99.5%
CCOC(=O)C1(CCOC)CCCN(Cc2nccn2CC)C1 (centres undefined),Percent Effect,"30.3 µM, […]",-20.23%
COc1c(C)cnc(CN(C)C2CCOC3(CCOCC3)C2)c1C (centres undefined),Percent Effect,"30 µM, 30.03 µM",-25.65%
CCCS(=O)(=O)N1C[C@@H](c2ccccc2)[C@@]2(CCNC2=O)C1,Percent Effect,"30.3 µM, […]",-54.35%
COc1cccc([C@@]2(O)CC[C@@H]3CN(C(=O)c4ccn(C)n4)C[C@@H]32)c1,Percent Effect,"30.3 µM, […]",1.75%
O=C(c1ccc(-c2cc[nH]n2)cc1)N1CC[C@H](CO)[C@H](O)C1,Percent Effect,"30 µM, 30.03 µM",0.05802%
CN(C[C@@H]1CCC[C@@H]2CN(c3ncccn3)C[C@@H]21)C1CC1.O=C(O)C(F)(F)F,Percent Effect,"30.3 µM, […]",-3.838%
CN1CCN(C(=O)C2CCCN(c3cccnn3)C2)CC1 (centres undefined),Percent Effect,"30.3 µM, […]",101%
Cl.c1cnc(Nc2cncc(C3CCCN3)n2)cn1 (centres undefined),Percent Effect,"30.3 µM, […]",99.3%
Cc1cc(S(=O)(=O)NC(C)(C)CN)c(F)cc1F.Cl,Percent Effect,"30 µM, 30.03 µM",-23.52%
O=C(O)C(F)(F)F.O=C(O)C(F)(F)F.O=C([C@H]1C[C@H]2OCC[C@H]2N(Cc2ccccc2F)C1)N1CCCCO1,Percent Effect,"30.3 µM, […]",-61.9%
Cc1cccc(CN2CCO[C@@H]3CC(COc4ccccn4)C[C@H]32)n1.O=C(O)C(F)(F)F.O=C(O)C(F)(F)F (some centres undefined),Percent Effect,"30.3 µM, […]",-29.04%
CCN1CCN2CCCN(S(=O)(=O)c3ccc(S(C)(=O)=O)cc3)C2C1=O (centres undefined),Percent Effect,"30.3 µM, […]",30.28%
Cc1cccc(CN2CCC3(CC2)NC(=O)C[C@H]3c2cnn(C)c2)n1.O=C(O)C(F)(F)F,Percent Effect,"30.3 µM, […]",-5.843%
Cc1nc(CN2CCCC(CCc3cccc(C(F)(F)F)c3)C2)co1 (centres undefined),Percent Effect,"30.3 µM, […]",40.44%
CCN(CC)C1COc2c(cc(Br)c(C)c2C)C1=O (centres undefined),Percent Effect,"30.3 µM, […]",-8.815%
COc1ccc2c(c1)c(-c1nc(N(C)C)ncc1CN)cn2C,Percent Effect,"30.3 µM, […]",100.6%
Cc1nccc(NCc2cncc3c2CCN(CC2CCOC2)C3)n1.Cl.Cl (centres undefined),Percent Effect,"30.3 µM, […]",-74.45%
CC1(C)CC(N(Cc2cccnc2)Cc2cccc(F)c2)CC(C)(C)N1.O=C(O)CC(O)(CC(=O)O)C(=O)O,Percent Effect,"30.3 µM, […]",92.81%
Cn1c(CN2CCN(CC3CCCO3)CC2)nc2ccccc21 (centres undefined),Percent Effect,"30.3 µM, […]",-39.6%
Cc1occc1C(=O)N1C[C@@H](OCc2cccnc2)[C@H]2OCCC[C@@H]21.O=C(O)C(F)(F)F,Percent Effect,"30 µM, 30.03 µM",-8.947%
CC(C)n1ccnc1C1CCCN(c2ccnc3ccccc23)C1 (centres undefined),Percent Effect,"30 µM, 30.03 µM",44.45%
Cn1ncc2c1CCCC2NCc1cccc(OC2CCCC2)c1 (centres undefined),Percent Effect,"30.3 µM, […]",65.11%
Cc1nc(C)c(S(=O)(=O)NC(=O)c2ccoc2)s1,Percent Effect,"30 µM, 30.03 µM",-10.98%
CC(C)NC(=O)Cn1ccc2c(Cl)cccc21,Percent Effect,"30 µM, 30.03 µM",-29.64%
Cc1ccc(N2CCC3(CN(Cc4ccncc4)CCC3(F)F)C2)nn1.O=C(O)C(F)(F)F.O=C(O)C(F)(F)F (centres undefined),Percent Effect,"30.3 µM, […]",-39.6%
Cc1nc(C2(O)CCCNCC2)sc1CCOc1ccccc1F.Cl (centres undefined),Percent Effect,"30.3 µM, […]",74.4%
COc1ncccc1C(=O)N1CC[C@H]2C[C@@H](c3nccs3)O[C@@H]2C1,Percent Effect,"30 µM, 30.03 µM",-31.44%
NCC(CO)Cc1ccc(OC(F)(F)F)cc1 (centres undefined),Percent Effect,"30 µM, 30.03 µM",-40.47%
CNC(=O)NCC(CO)Cc1cccc(OC(F)(F)F)c1 (centres undefined),Percent Effect,"30 µM, 30.03 µM",-27.06%
NCC(CO)Cc1cccc(OC(F)(F)F)c1 (centres undefined),Percent Effect,"30 µM, 30.03 µM",97.23%
CN1CCN(C(=O)c2n[nH]c3c2CN(C2CCOCC2)CC3)CC1.O=C(O)C(F)(F)F.O=C(O)C(F)(F)F.O=C(O)C(F)(F)F,Percent Effect,"30.3 µM, […]",-12.86%
Cc1cnn(C2CCCN(C(=O)c3cc4nc(C)ccc4o3)C2)c1 (centres undefined),Percent Effect,"30.3 µM, […]",0.9394%
CCN1CC2(CC1=O)CN(Cc1ccc(C)o1)CCN(C(=O)C(C)C)C2.O=C(O)C(F)(F)F (centres undefined),Percent Effect,"30 µM, 30.03 µM",-2.917%
COCCN1CCN(Cc2c(C3CCNCC3)[nH]c3ncccc23)CC1.Cl,Percent Effect,"30.3 µM, […]",1.283%
Cc1noc(C)c1C(=O)NCc1ccc(N2CCC(C)CC2)nc1,Percent Effect,10 µM,-31.9%
same,Percent Effect,"30.3 µM, […]",4.367%
